Test results taken from PubChem BioAssay (NCATS).
Inconclusive results are not listed. A call without a number means that no potency is given here. Active and inactive are the calls of the source. Calls follow the shape of the dose curve; as a rule, active = well fitted curve in the direction sought with a large enough effect; inconclusive = small, poorly fitted or top-dose-only effect, or another doubt; inactive = no such curve, though single readings can be large; an effect the other way counts as inactive or inconclusive.

What was measured:
[1] = target: Aldehyde dehydrogenase, mitochondrial (Homo sapiens) (UniProt P05091); assay: qHTS for Inhibitors of the Aldehyde Dehydrogenase Family (ALDH2) Primary screen (AID 2061308); also: nearly all actives have a fitted effect of over 55% in size
[2] = target: Retinaldehyde dehydrogenase 3 (Homo sapiens) (UniProt P47895); assay: qHTS for Inhibitors of the Aldehyde Dehydrogenase Family (ALDH1A3) Primary screen (AID 2061315)

SMILES | Potency [1] | Potency [2]
COc1ccccc1C1c2c(ncn(-c3ccccc3)c2=N)Oc2ccc3ccccc3c21 (configuration not stated) | inactive | inactive
COc1cc(F)c(S(=O)(=O)N2CCCN(S(=O)(=O)c3ccc(NC(C)=O)cc3)CC2)c(F)c1 | inactive | inactive
Cc1cc(C)nc(NC(=S)N2CCN(c3ccc(F)c(F)c3)CC2)c1 | inactive | inactive
O=C(OCC#CCSc1nnc(-c2cccc(F)c2)o1)c1ccc(F)cc1 | inactive | inactive
Cc1cc2c(s1)c1cnn(Cc3c(F)ccc(F)c3F)c(=O)c1n2C | inactive | inactive
COCC1CCCN(C(=O)CC(c2ccc3c(c2)OCO3)c2c(O)cc(OC)cc2OC)C1 (configuration not stated) | inactive | inactive
N#Cc1cc(NC(=O)Nc2nnc(-c3ccncc3)s2)ccc1Cl | inactive | inactive
O=C1c2ccccc2C(=O)N1c1cccc(Cl)c1 | inactive | inactive
CC(=O)c1ccc(N2CCN(S(=O)(=O)c3ccc4c(c3)CCCN4C(C)=O)CC2)cc1 | inactive | inactive
COc1cccc(-c2ccc3ncnc(NCc4cc(C)cs4)c3c2)c1 | inactive | inactive
O=C(Nc1ccc(F)c(C(F)(F)F)c1)Nc1nnc(-c2cccnc2)s1 | inactive | inactive
Cc1nc(N2CCOCC2)c2nc(-c3ccccc3)n(CC(C)(C)CN(C)C)c2n1 | inactive | inactive
CCCn1c(C)nc2c(NC3CCN(Cc4ccccc4)C3)nc(C)nc21 (configuration not stated) | inactive | inactive
CCN(CC)CCn1c(-c2ccccc2)nc2c(NC3CCCCC3)nc(C)nc21 | inactive | inactive
CCOC(=O)c1c(CNCc2ccccc2F)c2sc(C)cc2n1C | inactive | inactive
CCOC(=O)C1CCN(C(=O)C2(NC(=O)Nc3ccccc3Cl)CCC2)CC1 | inactive | inactive
COc1ccc(Cl)cc1S(=O)(=O)N1CCN(S(=O)(=O)c2ccc3c(c2)OCCO3)CC1 | inactive | inactive
O=C(Nc1ccc(-c2nc3ccccc3[nH]2)cc1)c1ccc2c(c1)OCCO2 | inactive | inactive
N#Cc1nc(Nc2cc(F)cc(F)c2)nc(NC2CCCC2)n1 | inactive | inactive
N=c1c2c(ccn1CCc1ccccc1)Oc1ccc3ccccc3c1C2c1ccccc1 (configuration not stated) | inactive | inactive
N#Cc1nc(-c2cccc3ccccc23)oc1NCC#CCOC(=O)c1cccs1 | inactive | inactive
c1ccc(CNCc2nnc(-c3cc4ccccc4[nH]3)s2)cc1 | inactive | inactive

SMILES | Potency [1] | Potency [2]
COC(=O)Nc1sc2c(c1C(N)=O)CCCC2 | inactive | inactive
C=Cc1cc(F)c(S(=O)(=O)N2CCN(S(=O)(=O)c3ccc4c(c3)OCCO4)CC2)cc1F | inactive | inactive
O=C(CN1C(=O)N/C(=C\c2cccn2-c2cccc(C(=O)O)c2)C1=O)Nc1ccccc1F | inactive | inactive
Cc1ccc(-c2ccnn(CC(=O)N(C)C(C)c3ccco3)c2=O)cc1 (configuration not stated) | inactive | inactive
CCC1CCC(C(=O)Nc2ccc(S(=O)(=O)Nc3nccs3)cc2)CC1 (configuration not stated) | inactive | inactive
COC(=O)C1=CC[C@H](c2ccc(C)cc2)N(S(=O)(=O)c2ccc(C)cc2)[C@@H]1c1ccc(C(C)(C)C)cc1 | inactive | inactive
O=C(c1ccc2c(c1)ncn2-c1ccc(Cl)cc1)N1CCCCC1 | inactive | inactive
Cc1cc(C)cc(N2CCN(C(=S)Nc3cc(C)cc(C)n3)CC2)c1 | inactive | inactive
Cc1c(C(=O)NCC2CCCO2)[nH]c2c1C(=O)CCC2 (configuration not stated) | inactive | inactive
CCC(O)(c1nnc(NCc2ccc3c(-c4ccc(F)cc4)cc(=O)oc3c2)o1)C(F)(F)F (configuration not stated) | inactive | inactive
COc1ccc(OC2=NS(=O)(=O)c3ccccc32)cc1 | inactive | inactive
O=C(COC(=O)CNC(=O)c1ccccc1Cl)Nc1cc(C(F)(F)F)ccc1Cl | inactive | inactive
O=C(NCc1cccnc1)C1CCN(S(=O)(=O)c2cccs2)CC1 | inactive | inactive
N#Cc1ccc(Nc2nn3c(=O)c4ccccc4nc3s2)cc1 | inactive | inactive
COc1ccc(Cl)cc1C(=O)Nc1nc(-c2ccccc2)cs1 | inactive | inactive
COc1ccc(-c2nc3ccccc3c(=O)n2Cc2ccccc2)cc1COc1ccc(NC(C)=O)cc1 | inactive | inactive
CC(O)(C(=O)C1CC1(CO)COC1OC(CO)C(O)C(O)C1O)C1C(O)CC2C3CC=C4CC(O)CC(O)C4(C)C3C(O)CC21C (configuration not stated) | inactive | inactive
COc1ccc2c(c1)CN(C(=O)CCN1CCC(Cc3ccccc3)CC1)CCS2 | inactive | inactive
Cc1nc2ccccn2c1C(O)(c1ccccc1)c1ccccc1 | inactive | inactive
Cc1cc(-c2nnc3n2CCC3)c(C)n1-c1ccccc1 | inactive | inactive
N=c1c2c(ccn1CCCc1ccccc1)Oc1ccc3ccccc3c1C2c1ccccc1 (configuration not stated) | inactive | inactive
COc1cc(O)c(C(CC(=O)N2CCC(c3ccccc3)CC2)c2ccc(OC)c(OC)c2)c(OC)c1 (configuration not stated) | inactive | inactive

SMILES | Potency [1] | Potency [2]
CCOc1ccc(C(=O)Oc2ccc(-c3nc4ccccc4[nH]3)cc2)cc1Cl | inactive | inactive
O=C1CCc2cc(S(=O)(=O)Nc3ccc(Cl)c(Cl)c3)ccc2N1 | inactive | inactive
N#Cc1nc(NCCCCO)nc(Nc2ccccc2)n1 | inactive | inactive
COc1cc(OC)cc(C2=Nn3c(nnc3-c3ccccc3OC)SC2)c1 | inactive | inactive
COc1ccc(C2Nc3ccccc3C(=O)N2Cc2ccco2)cc1COc1c(C(C)C)cccc1C(C)C (configuration not stated) | inactive | inactive
Cc1cc(C)nc(NC(=S)N2CCN(c3nc(C)cnc3C)CC2)c1 | inactive | inactive
Cc1cc(C)nc(NC(=S)N2CCN(c3ccc4nncn4c3)CC2)c1 | inactive | inactive
Cc1cc(C)nc(NC(=S)N2CCN(c3cccc(C#N)c3)CC2)c1 | inactive | inactive
CC(=O)N1CCN(C(=O)COC(=O)c2ccc([S+](C)(=O)[O-])c([N+](=O)[O-])c2)CC1 | inactive | inactive
Cc1nc(NCCO)c2nc(-c3ccccc3)n(CCN(C)C)c2n1 | inactive | inactive
COc1cc(-c2nc(Nc3ccc(F)c(F)c3)c3ccccc3n2)c(F)cn1 | inactive | inactive
Cc1ccc(OCCn2c(CCNC(=O)c3ccc(Br)o3)nc3ccccc32)cc1 | inactive | inactive
O=C(O)c1cccc(-c2cccc(-c3nn4c(=O)cc(N5CCNCC5)nc4s3)c2)c1 | inactive | inactive
O=C(/C=C/c1ccc(OC(F)(F)F)cc1)Nc1cccc([S+](=O)([O-])Nc2ccccc2F)c1 | inactive | inactive
CC(C)(C)N[S+](=O)([O-])c1cccc(-c2nnc(SCc3ccc(C(=O)O)cc3)n2-c2ccc(F)cc2)c1 | inactive | inactive
O=C(NC1CCCc2c1cnn2-c1ccc(F)cc1F)c1cccc(=O)[nH]1 (configuration not stated) | inactive | inactive
COc1ccc(C2c3c(N)nc(CCCc4ccccc4)nc3Oc3ccc4ccccc4c32)cc1OC (configuration not stated) | inactive | inactive
O=[S+]([O-])(Nc1nccs1)c1ccc(NCc2ccc(Cl)c(Cl)c2)cc1 | inactive | inactive
Cc1ccc(C(=O)Nc2ccc(N3CCCCC3)cc2)cc1 | inactive | inactive
COc1ccc(-c2ccc(NC(=O)c3cccs3)cn2)cc1 | inactive | inactive
Cc1cc(NS(=O)(=O)c2ccc(NC(=O)c3ccc(Cl)c(Cl)c3)cc2)no1 | inactive | inactive
CCC1(CC)CCN(C(=O)CC(c2ccc3c(c2)OCO3)c2c(O)cc(OC)cc2OC)C1 (configuration not stated) | inactive | inactive

SMILES | Potency [1] | Potency [2]
Cc1ccc(S(=O)(=O)Nc2ccc(Br)cc2C(=O)Nc2nc(-c3ccccc3)cs2)cc1 | inactive | inactive
COc1ccc(C(=O)O)cc1COc1ccc(NC(C)=O)cc1 | inactive | inactive
COc1ccc(C2Nc3ccccc3C(=O)N2Cc2ccc3c(c2)OCO3)cc1COc1c(C)cc(NC(C)=O)cc1C (configuration not stated) | inactive | inactive
NC(=O)c1ccccc1C[C@H](C(=O)O)N1C(=O)c2ccc(C(=O)O)cc2C1=O | inactive | inactive
COc1ccc(C2Nc3ccccc3C(=O)N2Cc2ccccc2)cc1COc1c(C)cccc1C (configuration not stated) | inactive | inactive
O=C(NCc1ccc(F)cc1)n1cc(P(=S)(c2ccccc2)c2ccccc2)c2ccccc21 | inactive | inactive
Oc1c(CN2CCCCC2)cc(COCc2ccccc2)c2cccnc12 | inactive | inactive
COc1ccc(C2=Nn3c(nnc3-c3ccccc3Cl)SC2)cc1OC | inactive | inactive
O=C(NCCc1nc2ccccc2n1CCOc1ccccc1[N+](=O)[O-])C1CCCCC1 | inactive | inactive
O=C(Nc1cccnc1)c1cccs1 | inactive | inactive
Cc1cc(-c2nc(Nc3ccc(F)c(F)c3)c3ccccc3n2)ccn1 | inactive | inactive
O=S1(=O)N=C(Sc2cc(C(F)(F)F)cc(C(F)(F)F)c2)c2ccccc21 | inactive | inactive
Cc1sc(NC(=O)Cc2ccc3c(c2)OCO3)nc1-c1ccc2c(c1)CCN2C(=O)C1CCCCC1 | inactive | inactive
Cc1ccc(-c2ccc(=O)n(CC(=O)N(C)C(C)c3ccco3)n2)cc1 (configuration not stated) | inactive | inactive
COc1ccc2ncnc(NCC3CCCO3)c2c1-c1ccc2c(c1)OCO2 (configuration not stated) | inactive | inactive
O=C1CCCC2=C1C1(CCCC1)N=C(Nc1nc3cc(Br)ccc3o1)N2 | inactive | inactive
Cc1ccc(-c2cc(C(=O)Nc3ccncc3)c3ccccc3n2)cc1C | inactive | inactive
CCOc1ccc(C(=O)Nc2ccc(-c3nn[nH]n3)cc2)cc1[N+](=O)[O-] | inactive | inactive
O=C(Nc1cccc(-c2nn3c(=O)cc(N4CCNCC4)nc3s2)c1)c1ccon1 | inactive | inactive
O=C(Nc1nnc(-c2ccncc2)s1)Nc1cccc2ccccc12 | inactive | inactive
